Screening results as filed in PubChem.
Compounds with a hit are over-represented: about 4.6% of the library has one in this group of screens.
TIM10 inh = growth inhibitors of TIM10 yeast strain; S. cerevisiae TIM10 strain growth, BacTiter-Glo luminescence, 24 h; inhibition, % at 10 µM; 330,000 tested, 1.4% active; AID 463195;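 active = inhibition of 40% or more at the single tested concentration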;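 also: wild-type TIM10 isogenic control strain grown at permissive 25 °C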
NALP3 yeast inh = inhibitors of NALP3 inflammasome in yeast. Yeast reconstituted NLRP3/ASC/caspase-1, beta-gal luminescence, 24 h. 330,000 tested, 0.39% active. inhibition, % at 10 µM;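 active = inhibition of 50% or more; inactive = inhibition below 50%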
tim23-1 inh = growth inhibitors of tim23-1 mutant yeast; S. cerevisiae tim23-1 growth, BacTiter-Glo luminescence, 24 h; inhibition, % at 20 µM; 330,000 tested, 1.3% active;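 active = growth inhibition of the mutant yeast at or above 50%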;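 also: temperature-sensitive mutant grown at 25 °C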
SKKanGAS inh = SKKanGAS growth inhibition | S. pyogenes SKKanGAS, kanamycin growth, BacTiter-Glo, 6 h | inhibition, % at 7.5 µM | 300,000 tested, 1.3% active | AID 1662;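 active = mean replicate score, as percent of positive control median, at least 50; inconclusive = mean below 50 but one replicate at or above 50; inactive = mean and every replicate below 50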;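 also: strain carries kanamycin resistance gene driven by streptokinase promoter and grows in 40 µg/ml kanamycin; loss of luminescence reflects streptokinase promoter inhibition or plain growth inhibition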
tim10-1 inh = inhibits growth of tim10-1 mutant yeast; S. cerevisiae tim10-1 ts strain growth, BacTiter-Glo, 24 h; 330,000 tested, 2.2% active; inhibition, % at 20 µM; AID 463190;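 active = inhibition of at least 40%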;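 also: mutant grown at 25 °C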
tim23-1 conf = tim23-1 yeast growth inhibition, confirmed; inhibition, % at 20 µM; S. cerevisiae tim23-1 growth, BacTiter-Glo luminescence, 24 h; shares compounds with tim23-1 inh; 4,400 tested, 83% active;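 active = inhibition above about 39% in either of two replicate wells at 20 µM, limit read from the data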;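 also: temperature-sensitive tim23-1 mutant grown at 25 °C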
Numbers stand for hits; i = inactive; ? = inconclusive; nt = no result given.

SMILES	TIM10 inh	NALP3 yeast inh	tim23-1 inh	SKKanGAS inh	tim10-1 inh	tim23-1 conf
CC1(C)N=C(N)N=C(N)N1c1cccc(C(=O)O)c1	i	i	i	i	i	nt
CCOC(=O)CNc1c(-c2ccc(OC)cc2)nc2ccc(Cl)cn12	i	i	53	i	i	48
CC(=O)N1CCCC(N2CCN(c3cccc(C(F)(F)F)c3)CC2)C1 (centres undefined)	i	i	i	i	i	nt
Cc1ccc(S(=O)(=O)N2CCN(Cc3ccccc3C(F)(F)F)CC2)cc1	i	i	i	i	i	nt
COc1ccc(O)c(/C=N/NC(=O)c2ccc(CSc3nc(C)cc(C)n3)cc2)c1	i	i	i	i	i	nt
CC(C)(C)C(=O)C(Cl)C(=O)Nc1ccccc1 (centres undefined)	i	i	70	i	i	i
Cn1nnnc1Sc1ncnc2scc(-c3cccc(C(F)(F)F)c3)c12	i	i	53.3	nt	i	45.9
CC1CCCC(NC(=O)COC(=O)COc2cccc(F)c2)C1C (centres undefined)	i	i	i	nt	i	nt
Cc1cccc(Oc2sc(C(=O)c3ccccc3)c(N)c2C#N)c1	i	i	55	i	i	42
COc1ccccc1[C@@H]1C(c2ccccc2)=NN(c2ccc(Br)cc2)[C@H]1C(=O)N1CCOC1=O	i	nt	53	nt	i	i
Cc1nc2scc(C)n2c(=O)c1S(=O)(=O)Nc1ccc(OC(F)(F)F)cc1	i	i	60	i	i	64
O=C(CCl)c1ccc(Cc2ncc(C(F)(F)F)cc2Cl)s1	i	i	52	55	i	i
Cc1ccc(/C=C2\C(=O)ON=C2c2ccccc2)o1	i	i	53	i	i	53
Cc1cnc(C(=O)N2CCN(S(=O)(=O)c3cccc(Br)c3)CC2)cn1	i	i	i	nt	i	nt
N#C/C(=C\c1cn(-c2ccccc2)nc1-c1cccnc1)c1nnc2n1CCCCC2	i	i	i	i	i	nt
CC(=O)c1ccc(OC(=O)C2CSC3(C)CCC(=O)N23)cc1 (centres undefined)	i	i	i	nt	i	nt
Cc1cc(C(=O)NC2CC(C)(C)Cc3c2cnn3-c2ccccc2)n(C)n1 (centres undefined)	i	i	i	i	i	nt
C[C@@H]1C(c2ccc(F)cc2)=NN(c2ccccc2)[C@H]1C(=O)N1CCOC1=O	i	nt	53	nt	i	i
S=c1[nH]nc(COc2ccccc2)n1/N=C/c1ccccc1Cl	i	i	i	i	i	nt
CCOCCn1c(COc2ccc(C)cc2)nc2ccccc21	i	i	i	i	i	nt
CCOC(=O)C1CCN(c2c([N+](=O)[O-])c(C(Cl)Cl)nn2-c2ccccc2)CC1	i	i	i	i	i	nt
COc1ccc(NC(=S)NCCc2ccccc2)c(C)c1	i	i	i	i	i	nt
Cc1ccc(C2=Nc3ccccc3N=C(C(Cl)Cl)C2)cc1	i	i	51.7	i	i	49.4
Cc1ccc2nc(-c3ccc(N)cc3)sc2c1	i	i	53	54	i	58
C=CCS/C(N)=N\N=C\c1cc(Br)cc([N+](=O)[O-])c1O	i	i	54.6	i	i	44.2
SMILES	TIM10 inh	NALP3 yeast inh	tim23-1 inh	SKKanGAS inh	tim10-1 inh	tim23-1 conf
O=C(Cn1nc(Cl)nc1Cl)c1ccc2c(c1)OCCO2	i	i	55	i	i	i
CCOc1ccc(N(CC(=O)NC2CCCCC2)C(=O)CCC(=O)Nc2ccccn2)cc1	i	i	i	i	i	nt
FC(F)Oc1ccc(/C=N/n2c(Cc3ccc(Br)cc3)n[nH]c2=S)cc1	i	i	51	i	i	53
Cc1cc2oc(=O)cc(-c3ccccc3)c2c(C)c1-c1ccc(O)cc1	i	nt	61	nt	i	48
COc1cc(/C=N/NC(=O)c2ccncc2)ccc1OC(=O)c1ccccc1Cl	i	i	i	i	i	nt
Cc1cc(C)n(-c2nc(NC(C)C)nc(NC(C)C)n2)n1	i	i	i	i	i	nt
CC(NC(=S)NC(=O)c1cccs1)c1ccccc1 (centres undefined)	i	i	52.4	nt	i	45.0
Cc1ccc(Nc2nc(-c3cccnc3)nc3ccccc23)cc1	i	i	56	i	i	56
CC(C)(C)CC(=O)NC(=S)Nc1ccccc1C(F)(F)F	i	i	51	i	i	i
COc1cc(OC)cc(C(=O)Nc2ccc(Nc3ccccc3)cc2)c1	i	i	72	i	i	59
O=C(c1ccccc1NS(=O)(=O)c1ccc([N+](=O)[O-])cc1[N+](=O)[O-])N1O[C@@H]2C=C[C@H]1C2	i	nt	53	nt	i	i
O=C(N/N=C/c1ccc(Br)s1)c1c[nH]c2ccccc12	i	i	55	i	i	46
Brc1ccc(OCc2nnnn2-c2ccccc2)cc1	i	i	52	i	i	39
CCC(C)(C)C1CCc2[nH]nc(C(=O)NC(C)C)c2C1 (centres undefined)	i	i	53	nt	i	53
CC(Nc1nc(-c2cccnc2)nc2ccccc12)c1ccc(F)cc1 (centres undefined)	i	i	59	i	i	60
COCc1c(C(=O)NCCc2ccc(OC(F)F)cc2)oc2ccccc12	i	i	i	nt	i	nt
Oc1ccccc1/C=N/n1c(-c2ccccc2)n[nH]c1=S	i	i	51	i	i	i
COc1ccccc1Nc1ccc([N+](=O)[O-])cc1N	i	i	55.3	i	i	40.6
COc1cc(C(=O)Nc2ccccc2N2CCCCC2)cc(OC)c1OC	i	i	i	i	i	nt
CC(=O)NNC(=O)CN1C(=O)/C(=C/c2ccccc2)SC1=S	i	i	i	i	i	nt
Nc1nc2c(s1)CCc1c-2cnn1-c1ccccc1	i	i	62	i	i	61
S=C(NCc1ccccc1)N/N=C/c1cccs1	i	i	i	i	i	nt
COc1ccc(C(=O)OCCOc2cccc(Cl)c2)cc1S(=O)(=O)N1CCOCC1	i	i	i	i	i	nt
O=C(O)c1ccc(S(=O)(=O)Nc2ccc(O)c(Sc3nc4ccccc4s3)c2)cc1	i	i	i	i	i	nt
COc1cccc(S(=O)(=O)NC2CCN(C#N)C2)c1 (centres undefined)	i	i	i	nt	i	nt
SMILES	TIM10 inh	NALP3 yeast inh	tim23-1 inh	SKKanGAS inh	tim10-1 inh	tim23-1 conf
N=c1c2c(-c3ccccc3)c(-c3ccccc3)n(Cc3ccco3)c2ncn1Cc1ccco1	i	i	66	i	i	44
Cc1ccc(OCC(=O)O/N=C(\N)c2ccccn2)cc1	i	i	i	i	i	nt
S=C1NCCOCCOCCNC(=S)N2CCOCCOCCN1CCOCCOCC2	i	i	i	i	i	nt
CCn1c(SCC(=O)NNC(=S)Nc2ccc(C)cc2)nnc1-c1ccc(Cl)cc1	i	i	i	i	i	nt
COc1ccc(C(=O)Nc2cc(C(=O)O)cc(C(=O)O)c2)cc1Cl	i	i	i	i	i	nt
O=C(Cc1cnc2ncnn2c1)N1CCc2c([nH]c3ccccc23)C1c1ccccn1 (centres undefined)	i	i	59	i	i	i
Cc1noc(C)c1NC(=O)N(C)C[C@H]1Oc2ccc(NS(=O)(=O)c3ccc(F)cc3)cc2C(=O)N([C@H](C)CO)C[C@@H]1C	i	i	i	nt	i	nt
COc1ccc(-c2nc(N)nc(C)c2Oc2ccccc2Br)c(O)c1	i	i	50	nt	i	47
